Test [1] can be described thus: qHTS profiling for inhibitors of Plasmodium falciparum proliferation (AID 504749). Further: nearly all actives have a fitted effect of over 60% in size.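 On activity, negative = inhibition: 0% = DMSO vehicle and full inhibition = artemisinin control.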 To be noted: P. falciparum in erythrocytes, SYBR Green DNA, 72 h. The procedure, abridged: (§1)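 Infected RBCs, 0.3% parasitemia/2.5% Hct final; cpd 72 h, 37 C, 5% CO2; lysis buffer with saponin/triton/SYBR Green I, o/n RT dark; FI 485/535; norm. to artemisinin (0.29 uM) and DMSO.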
On the technique in general: qHTS replaces the single test concentration by a dilution series.

The subject of the next test is 3D7. Described as above. The settings on record: P. falciparum in erythrocytes, SYBR Green DNA, 72 h; series mostly up to 28.7 µM. The procedure, abridged: as §1
The test system of the next test is 7G8. The description is as above. The settings on record: P. falciparum in erythrocytes, SYBR Green DNA, 72 h; series mostly up to 28.7 µM. The procedure, abridged: as §1
The test system of a further test is AA1029. The description is as above. The settings on record: P. falciparum in erythrocytes, SYBR Green DNA, 72 h; series mostly up to 28.7 µM. In short, it runs like this:
as §1

The subject of a further test is AS120. Described as above. To be noted: P. falciparum in erythrocytes, SYBR Green DNA, 72 h; series mostly up to 28.7 µM. In short, it runs like this: as §1
The test system of another test is ATS189. The description is as above. To be noted: P. falciparum in erythrocytes, SYBR Green DNA, 72 h; series mostly up to 28.7 µM. The procedure, abridged:
as §1

The next test has as its system ATS95. The description is as above. To be noted: P. falciparum in erythrocytes, SYBR Green DNA, 72 h; series mostly up to 28.7 µM. The procedure, abridged:
as §1

Another test concerns C2A. The description is as above. To be noted: P. falciparum in erythrocytes, SYBR Green DNA, 72 h; series mostly up to 28.7 µM. In short, it runs like this: as §1
In a further test the test system is CP185. The test is described as above. To be noted: P. falciparum in erythrocytes, SYBR Green DNA, 72 h; series mostly up to 28.7 µM. In short, it runs like this: as §1
A further test has as its system CP191. The test is described as above. To be noted: P. falciparum in erythrocytes, SYBR Green DNA, 72 h; series mostly up to 28.7 µM. The procedure, abridged:
as §1

Another test deals with CP192. The description is as above. To be noted: P. falciparum in erythrocytes, SYBR Green DNA, 72 h; series mostly up to 28.7 µM. The procedure, abridged:
as §1

The next test has as its system CP194. Described as above. To be noted: P. falciparum in erythrocytes, SYBR Green DNA, 72 h; series mostly up to 28.7 µM. The procedure, abridged: as §1
The next test relates to CP201. The test is described as above. The settings on record: P. falciparum in erythrocytes, SYBR Green DNA, 72 h; series mostly up to 28.7 µM. In short, it runs like this:
as §1

The test system of the next test is CP211. The test is described as above. The settings on record: P. falciparum in erythrocytes, SYBR Green DNA, 72 h; series mostly up to 28.7 µM. In short, it runs like this: as §1
Another test relates to CP203. Described as above. The settings on record: P. falciparum in erythrocytes, SYBR Green DNA, 72 h; series mostly up to 28.7 µM. In short, it runs like this:
as §1

Setting [2] is: at 12.8 µM (top of the series), parasite line A.
Where [3] appears, read: at 12.8 µM (top of the series), parasite line B.
Where [4] appears, read: at 28.7 µM (top of the series), parasite line A.
[5] abbreviates: at 28.7 µM (top of the series), parasite line B.

Consider 16 molecules from PubChem BioAssay (NCATS).

SMILES strings stand for the structures. Inconclusive results are not listed. Unmarked numbers belong to inactive results. Calls of active or inactive are those of the source. The call rests on the fitted dose curve; in most records, active means well fitted inhibition curve with a large enough effect; inconclusive means small, poorly fitted or top-dose-only effect; inactive means flat fitted curve, though single readings scatter.
Potency means the concentration at half of the fitted maximal effect.

For the molecule `O=C1C(=O)c2ncccc2-c2cccnc21`, the Potency is 0.891 µM (active) in test [1] (parasite line A); 1.12 µM (active) in test [1] (parasite line B); 0.891 µM (active) in the test with 3D7; 1 µM (active) with 7G8; 1 µM (active) in the test with AA1029; 0.708 µM (active) with AS120. Moreover, the Potency is 1.41 µM (active) in the test with ATS189; 1 µM (active) in the test with ATS95; 3.16 µM (active) in the test with C2A; 2.51 µM (active) in the test with CP185; 3.16 µM (active) in the test with CP191; 0.953 µM (active) in the test on CP192. Moreover, the Potency is 1.35 µM (active) in the test on CP194, 1.69 µM (active) in the test on CP201 and 1.07 µM (active) with CP211.

Consider `C[C@]12O[C@H](C[C@]1(O)CO)n1c3ccccc3c3c4c(c5c6ccccc6n2c5c31)CNC4=O`, for which the Potency was 0.398 µM (active) in [1] (parasite line A); 0.447 µM (active) in test [1] (parasite line B); 0.224 µM (active) in the test on 3D7; 0.1 µM (active) in the test with 7G8; 0.316 µM (active) in the test on AA1029; 0.251 µM (active) in the test with AS120. For the same molecule, the Potency is 0.316 µM (active) with ATS189; 0.355 µM (active) with ATS95; 0.316 µM (active) with C2A; 0.316 µM (active) in the test on CP185; 0.282 µM (active) in the test with CP191; 0.379 µM (active) with CP192. Also, the Potency in the test with CP194 is 0.379 µM (active); in the test with CP201 it was 0.536 µM (active); in the test on CP203, 0.269 µM (active); with CP211 it was 0.426 µM (active).

Consider `CC(C)(C)C(=O)OCOC(=O)[C@@H]1N2C(=O)[C@@H](N=CN3CCCCCC3)[C@H]2SC1(C)C`, for which the activity, negative = inhibition in test [1] (setting [2]) is 1.15%; in test [1] (setting [3]) it was 5.1%. Further, the Potency result in the test with 3D7, in the test on 7G8, in the test on AA1029, with AS120, with ATS189 and in the test with ATS95 was “inactive” each time. The Potency result with C2A, with CP185, in the test with CP191, in the test with CP192, in the test on CP194 and with CP201 was “inactive” throughout. The Potency entry in the test with CP211 was “inactive”.

Regarding `CC(=O)Oc1cc(C)c(OC(C)=O)c2ccccc12`, the Potency in the test with 3D7 is 8.91 µM (active); in the test on 7G8, 5.01 µM (active); in the test on AS120, 10 µM (active); in the test on C2A it was 11.2 µM (active); with CP192, 10.7 µM (active).

For `O=C(Nc1cccc(C(F)(F)F)c1)c1cc(Br)cc(Br)c1O`, the Potency in [1] (parasite line B) was 10 µM (active); with 7G8, 6.31 µM (active); with AS120, 12.6 µM (active); in the test with CP211 it was 12 µM (active).

Regarding `COC(=O)[C@H]1[C@H]2CC3c4[nH]c5ccccc5c4CCN3C[C@@H]2CC[C@@H]1O` (stereo not given in full), the activity, negative = inhibition was 14.5% in [1] (setting [4]) and 13.8% in [1] (setting [5]). In addition, the Potency result with 7G8, with AA1029, in the test on AS120, in the test on ATS189, in the test with ATS95 and with C2A was “inactive” in each case. Moreover, the Potency result with CP185 and in the test on CP191 was “inactive” in each case.

As to `NC(=O)c1ncn(C2OC(CO)C(O)C2O)n1` (stereo not given), the activity, negative = inhibition is -11.3% in test [1] (setting [4]) and -20.5% in test [1] (setting [5]). The Potency result in the test on 3D7, in the test on AA1029, in the test with AS120, in the test on ATS189, in the test with ATS95 and with CP185 was “inactive” each time. Moreover, the Potency result with CP191, in the test on CP192, in the test on CP194, in the test on CP201 and in the test with CP211 was “inactive” in each case. Moreover, in the test with 7G8, the Potency was 7.94 µM (active).

`CCN(CC)CCOc1ccc(-c2nc3cc(Cl)ccc3s2)cc1`: the Potency with 7G8 is 11.2 µM (active). In addition, the Potency entry in the test with AS120, in the test with ATS189, in the test with CP185, in the test on CP192, in the test on CP194 and in the test with CP201 was “inactive” throughout. Also, the Potency entry in the test with CP211 is “inactive”.

Regarding `O=S(=O)(O)O`, the results for the activity, negative = inhibition in [1] (setting [4]) and in [1] (setting [5]) were -14.8% and 2.3%, respectively. Also, the Potency entry in the test on 7G8, with AA1029, in the test with AS120, in the test on ATS189, in the test with ATS95 and with C2A was “inactive” each time. In addition, the Potency result in the test with CP185, with CP191, in the test on CP192, with CP194, with CP201 and in the test with CP211 was “inactive” throughout.

As for `COC(=O)C1=C(C#N)NC(C)=C(C(=O)OC(C)C)C1c1cccc([N+](=O)[O-])c1` (stereo not given), the Potency in test [1] (parasite line A) is 8.91 µM (active); in test [1] (parasite line B) it was 11.2 µM (active); in the test with 3D7, 8.91 µM (active); with 7G8 it was 10 µM (active); with AA1029, 11.2 µM (active); with AS120 it was 8.91 µM (active). The Potency in the test on ATS189 was 11.2 µM (active); in the test with ATS95, 11.2 µM (active); with C2A, 11.2 µM (active); in the test on CP185, 7.94 µM (active); in the test with CP191, 11.2 µM (active); in the test on CP194, 12 µM (active). Further, the Potency with CP203 is 7.57 µM (active); in the test on CP211 it was 9.53 µM (active).

Turning to `O=S(=O)(O)c1cc(O)c2c(N=Nc3ccc(Nc4ccccc4)c4c(S(=O)(=O)O)cccc34)cc(S(=O)(=O)O)cc2c1`, the Potency result in the test on 3D7, in the test on AA1029, in the test with ATS189, in the test on ATS95, in the test on C2A and in the test on CP203 was “inactive” each time.

Turning to `CCCCCCOc1ccc(C(=N)N(CCCC)CCCC)c2ccccc12`, the Potency was 7.08 µM (active) in test [1] (parasite line A); 5.01 µM (active) in the test on 3D7; 4.47 µM (active) in the test on 7G8; 10 µM (active) in the test on ATS189; 11.2 µM (active) in the test with C2A; 10 µM (active) with CP185. For the same molecule, the values for the Potency in the test with CP191, in the test on CP192 and in the test on CP201 were 4.47 µM (active), 19 µM (active) and 16.9 µM (active), respectively.

On to `C#C[C@]1(O)CC[C@H]2[C@@H]3CCC4=CCCC[C@@H]4[C@H]3C(=C)C[C@@]21CC`, for which the Potency result with 7G8, with C2A, with CP192, with CP194, in the test on CP201 and in the test on CP211 was “inactive” in each case. The Potency in the test on CP191 is 10 µM (active).

With `CC(Cc1ccc(O)c(O)c1)C(C)Cc1ccc(O)c(O)c1` (stereo not given), the activity, negative = inhibition in test [1] (setting [4]) is 6.89%; in test [1] (setting [5]), -26.4%. The Potency entry in the test on 3D7, with AA1029, with ATS189, with ATS95, with C2A and in the test with CP185 was “inactive” each time. Besides, the Potency entry in the test with CP191, with CP192, in the test with CP194, with CP201, with CP203 and with CP211 was “inactive” throughout. The Potency with 7G8 is 8.91 µM (active).

With `CC(C)N=c1cc2n(-c3ccc(Cl)cc3)c3ccccc3nc-2cc1Nc1ccc(Cl)cc1`, the activity, negative = inhibition in test [1] (setting [2]) is -13.2%; in [1] (setting [3]) it was -1.3%. The Potency with 7G8 was 3.98 µM (active). Further, the Potency result in the test with AA1029, with AS120, in the test with ATS189, in the test on ATS95, in the test with C2A and in the test with CP185 was “inactive” in each case. The Potency result in the test on CP191, in the test with CP194, in the test on CP201 and in the test on CP211 was “inactive” throughout.

On to `C=C1C(=CC=C2CCC[C@@]3(C)[C@@H]2CC[C@H]3[C@H](C)CCCC(C)C)C[C@@H](O)C[C@@H]1O`, for which the Potency in the test on 3D7 was 11.2 µM (active); in the test on 7G8 it was 10 µM (active); with C2A, 10 µM (active); in the test on CP191, 11.2 µM (active). The Potency entry with AA1029, in the test on CP192, in the test with CP194, in the test on CP201, in the test with CP203 and with CP211 was “inactive” each time.
